Source: PubChem BioAssay (NCI)
This is part of a sample that, as a whole, favours compounds with a hit. Of some 83,000 tested, about 20% had one in any assay.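 Values shown are percent growth following 48 h exposure of cells in 96-well plates to a single concentration of compound; below 10 was considered active.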 Unmarked numbers belong to inactive results. Activity calls are given as the source filed them.

Key:
Experiment in all cases: NCI-60 one-dose screen, 48 h (100 = growth as untreated, 0 = no growth, -100 = all killed)
Settings in all cases: 10 µM
NCI-H23 lung = test system: NCI-H23 lung
NCI-H226 lung = test system: NCI-H226 lung
NCI-H322M lung = test system: NCI-H322M lung
HOP-62 NSCLC = test system: HOP-62 NSCLC
NCI-H460 lung = test system: NCI-H460 lung
HOP-92 NSCLC = test system: HOP-92 NSCLC
NCI-H522 lung = test system: NCI-H522 lung
A549/ATCC NSCLC = test system: A549/ATCC NSCLC
786-0 renal = test system: 786-0 renal
COLO 205 colon = test system: COLO 205 colon

Compound | growth (NCI-H23 lung) | growth (NCI-H226 lung) | growth (NCI-H322M lung) | growth (HOP-62 NSCLC) | growth (NCI-H460 lung) | growth (HOP-92 NSCLC) | growth (NCI-H522 lung) | growth (A549/ATCC NSCLC) | growth (786-0 renal) | growth (COLO 205 colon)
CCCCCC(CCC)COC(=O)c1ccc(OC)cc1 (stereo not given) | 97.4% | 88.6% | 101% | 92.3% | 111% | 93.7% | 90.7% | 80.9% | 101% | 105%
CCOC(=O)c1cc(-c2ccccc2)nc(N)n1 | 99.5% | 89.5% | 99% | 96.1% | 104% | 78.1% | 95.5% | 102% | 108% | 114%
COc1cc(C2C=C(c3ccc(Cl)cc3)N=C3SC(C)=CN32)cc(OC)c1OC (stereo not given) | 93.8% | 96.9% | 97.3% | 109% | 102% | 95.2% | 69.9% | 83.8% | 89.5% | 109%
CCCCCCCCCCCCCCCC(=O)N1CCN(C)CC1 | 85.1% | 106% | 71.3% | 89% | 68.6% | 31.7% | 17.1% | 95.5% | 86% | 68.6%
Fc1ccc2[nH]c3c(NCCCN4CCOCC4)ncnc3c2c1 | 83.2% | 62.2% | 53.6% | 32.7% | 54% | 63.9% | 58.1% | 54.5% | 24.1% | 53.4%
Cc1ccc2oc(=O)cc(/C(=C3/C=CC=N3)c3ccc[nH]3)c2c1 | 9.51% (active) | -7.14% (active) | 25.4% | -11.3% (active) | -2.31% (active) | 7.28% (active) | -33.2% (active) | -21% (active) | 3.15% (active) | -53.6% (active)
Nc1nsc(C(=O)c2ccc(O)cc2)n1 | 98.6% | 104% | 105% | 76.4% | 110% | 88% | 91.8% | 83.7% | 117% | 106%
O=C(N/N=C\c1cc(Cl)ccc1O)c1ccncc1 | 46% | 31.6% | 59.5% | 55.7% | 25.3% | 47.5% | 11.7% | 79.8% | 19.1% | 23.7%
O=C(COc1ccc(-c2nc3ccccc3[nH]2)cc1)N=Nc1c(O)[nH]c2ccccc12 | 106% | 116% | 96.1% | 105% | 97.8% | 79.8% | 94% | 106% | 96.8% | 92.4%
CCOC(=O)c1sc(Nc2ncccn2)nc1-c1ccccn1 | 84.4% | 92.8% | 85% | 92% | 66.9% | 97.5% | 85.7% | 84.3% | 97.9% | 98.3%
N#Cc1cnc2ccc(NCc3cnc[nH]3)cc2c1Nc1ccc(F)c(Cl)c1 | 78.8% | 88.2% | 1.96% (active) | 94.3% | 62.5% | 51.9% | 10.2% | 70.9% | 65.7% | 96.9%
CCCCCCCCCCN=C(c1ccc(N(C)C)cc1)c1ccc(N(C)C)cc1 | 27.8% | 57.6% | 44.6% | 29.4% | 12.1% | 47.9% | 2.43% (active) | 30.5% | 48.8% | 6.54% (active)
CC(C)=C1CCC(C)C/C1=N\N=C(N)N (stereo not given) | 105% | 97.9% | 97.1% | 101% | 102% | 85.8% | 90.8% | 91.8% | 93.3% | 108%
CC(C)/C(=N/O)c1ccccc1 | 103% | 104% | 133% | 116% | 120% | 91.3% | 90.8% | 111% | 88.2% | 115%
C/C=C\COc1cc(C)c(Cl)cc1Cl | 111% | 87.5% | 104% | 109% | 103% | 85.5% | 119% | 91.8% | 108% | 107%
O=C1c2cc(Cl)ccc2-c2c(O)cc(Cl)cc21 | 49.3% | 94% | 109% | 89.6% | 99.5% | 52.8% | 76.2% | 105% | 103% | 92%
COCCOC(=O)NC(=O)Nc1ccc(C(=O)c2ccc(Cl)cc2)cc1 | 36.2% | 46.2% | 57.9% | 28.5% | 23.3% | 32.9% | 10.7% | 41.8% | 47% | 13.4%
CCOC(=O)c1c(O)c2cc(-c3ccccc3)nc(OCC)c2c(=O)n1C | 85.8% | 79% | 122% | 93.2% | 110% | 51.7% | 98.9% | 99.4% | 94% | 117%
COc1ccc(-c2nc(-c3nc4ccc(C)cc4[nH]3)c3ccccn23)cc1 | 69.3% | 57.9% | 50.3% | 52% | 52.1% | -2.51% (active) | 38.8% | 24.2% | 78.3% | 61.1%
COc1cc(C2c3cc4c(cc3C(O)C(CO)C2CO)OCO4)cc(OC)c1OC (stereo not given) | 43.2% | 40.4% | -0.279% (active) | 40.7% | 4.74% (active) | 65.4% | 3.32% (active) | 47.4% | 39.1% | -3.75% (active)
CC(C)c1ncc(CO)n1Cc1c(Cl)cccc1Cl | 110% | 94.3% | 99.7% | 103% | 103% | 93.6% | 94.4% | 102% | 104% | 89.6%
CCc1ccc(-c2nnc(COc3ccc(-c4nc5ccc(C)cc5[nH]4)cc3OC)o2)cc1 | 57.2% | 48.6% | 87.2% | 32.6% | 63.5% | 74.1% | 71.3% | 61.6% | 21% | 84.7%
COc1ccc2c(c1)/C(=C/c1cc(OC)c(OC)c(OC)c1)C(=O)N2C | 34.2% | 19.3% | 39.5% | 57.5% | -6.11% (active) | -7.03% (active) | -15.1% (active) | 14.5% | 29.4% | -36.8% (active)
COc1ccc(-c2nsc3c2NC(=O)CC3c2ccc(Cl)cc2)cc1 (stereo not given) | 83.9% | 84.4% | 83.5% | 92.6% | 94.8% | 73.3% | 68.1% | 76.6% | 84.2% | 93.8%
CC(C)c1[nH]nc2c(NCc3ccc(-c4ccccn4)cc3)nc(SCCN)nc12 | -34.8% (active) | -0.633% (active) | 10.3% | -15.3% (active) | 3.31% (active) | -11.1% (active) | -54.8% (active) | 6.81% (active) | 6.26% (active) | -48.2% (active)
COc1ccc(C(=O)/C=C/c2cc(-c3ccc4c(c3)OCO4)n[nH]2)cc1OC | 61.6% | 39.6% | 36.3% | 51.1% | 15.7% | 55.7% | 19.4% | 37.9% | 71.7% | 56.1%
O=C1NN(c2ccccc2)C(c2cccnc2)=N/C1=C\c1cccnc1 | 89.4% | 80.8% | 84.9% | 92% | 95.2% | 99% | 105% | 112% | 98.8% | 105%
CCCCCCCCCCCCCC[n+]1ccccc1 | -11.7% (active) | -19% (active) | 16.9% | -62% (active) | -44.8% (active) | -50.8% (active) | -66.9% (active) | -55.8% (active) | -53.5% (active) | -93% (active)
